Shown are actives, neighbours in structure and some others; about 3.5% of the full set was active somewhere.
TEAD-YAP inh – TEAD-YAP interaction inhibition; HEK-TIYL cells, TEAD-Gal4/YAP UAS-luciferase luminescence; actives 1.4% (n = 640,000); AID 1259422; inhibition, % at 9.12 µM; in the data active means inhibition above about 32%
FBW7 act – human FBW7 E3 ligase activation, primary screen; normalized activity (activation), % at 26.1 µM; AID 1259310; actives 0.13% (n = 650,000); AlphaScreen FBW7–phospho-cyclin E peptide binding, activator screen; in the data active means normalized activity above about 1.9%;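 further: purified mutant Fbw7 with reduced substrate affinity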
MITF inh – inhibitors of human MITF | AlphaScreen MITF homodimerization, bead proximity signal | O75030 | inhibition, % at 2.6 µM | actives 0.91% (n = 650,000); in the data active means inhibition above about 50%
GPR151 activ – human GPR151 activation; PathHunter beta-arrestin GPR151 cells, luminescence; activation, % at 11.2 µM; actives 1% (n = 650,000); in the data active means activation above about 4.9%
Target sequence (Q8TDV0 whole entry, looked up): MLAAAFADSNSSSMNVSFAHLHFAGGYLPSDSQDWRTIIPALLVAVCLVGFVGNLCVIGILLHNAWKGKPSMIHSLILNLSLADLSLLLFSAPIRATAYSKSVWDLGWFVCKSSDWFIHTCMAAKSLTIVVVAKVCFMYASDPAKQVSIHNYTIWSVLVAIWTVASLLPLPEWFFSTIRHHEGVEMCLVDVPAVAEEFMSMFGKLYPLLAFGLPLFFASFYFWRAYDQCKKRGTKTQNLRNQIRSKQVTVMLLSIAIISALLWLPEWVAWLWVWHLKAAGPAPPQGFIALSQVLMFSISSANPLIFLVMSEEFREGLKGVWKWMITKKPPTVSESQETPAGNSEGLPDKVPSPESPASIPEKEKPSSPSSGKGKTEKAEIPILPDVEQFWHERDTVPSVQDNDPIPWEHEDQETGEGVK
GPR151 conf act – confirmation of human GPR151 activators; shares compounds with GPR151 activ; GPR151 PathHunter beta-arrestin cells, luminescence, 90 min; % of EA-reagent control over plate median; activation, % at 11.2 µM; 6,700 tested, under 10 active; AID 1508609;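 active means mean percent activation across replicates above the confirmation screen cutoff of 4.91%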
GPR119 counter – GPR119 activation, counter-screen for GPR151 activators. actives 0.3% (n = 6,700). AID 1508611. GPR119 PathHunter beta-arrestin cells, luminescence, 90 min; 0 = compound-well median, 100 = enzyme-acceptor control. shares compounds with GPR151 activ. activation, % at 11.2 µM;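 active means mean percent activation in the counterscreen above 29.09%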;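 further: counterscreen on off-target GPR119 to flag nonselective hits from the GPR151 activator screen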
Large screens that a line does not name were inactive (follow-up assays come after a bar, where shown).

Cc1ccc(CCC(=O)Nc2ccc(Cl)cc2Cl)o1	none
Nc1cc(=O)[nH]c(SCC(=O)N2CCN(C(c3ccccc3)c3ccccc3)CC2)n1	GPR151 activ 9.4 | GPR151 conf act inactive | GPR119 counter inactive
COc1ccc(-c2nc(C(=O)Nc3cc(OC)c(OC)c(OC)c3)cs2)cc1	none
CN(CCc1ccccn1)C(=O)CCC1CCCN(Cc2ccc3nsnc3c2)C1 (configuration not stated)	none
CC(C)N(CCNc1nc(NCCN2CCOCC2)nc2c1ncn2Cc1ccc(C(F)(F)F)cc1)C(C)C	GPR151 activ 6.4 | GPR151 conf act inactive | GPR119 counter inactive
CCOc1ccc(Br)cc1C(=O)N/N=C/c1ccc([N+](=O)[O-])cc1	GPR151 activ 7.3 | GPR151 conf act inactive | GPR119 counter inactive
COc1cc(C(=O)NC2CCCC2)c([N+](=O)[O-])cc1OC	none
C/C(CC(=O)Nc1ccccn1)=N\NC(=O)c1ccc(I)cc1	none
COc1ccc(CCNc2nc(Nc3ccc(N4CCOCC4)cc3)nc3c2ncn3-c2ccccc2)cc1	GPR151 activ 6.5 | GPR151 conf act inactive | GPR119 counter inactive
Cc1ccc2[nH]c(C)c(CCNS(=O)(=O)c3cc([N+](=O)[O-])ccc3C)c2c1	none
Cc1ccc(NC(=O)CN(C)S(=O)(=O)c2ccc(Br)cc2)cc1C	none
CCOc1cc(/C=C2/C(=N)N3N=C(CC)SC3=NC2=O)cc(Cl)c1OCCOc1ccc(C)cc1C	none
Cc1cc(NC(=O)NC(=O)c2ccc(Cl)c(Cl)c2)n[nH]1	GPR151 activ 6.6 | GPR151 conf act inactive | GPR119 counter inactive
CCN(Cc1ccccc1)C(=O)Cn1c(=O)n(-c2ccc(OC)cc2)c(=O)c2ccccc21	GPR151 activ 7.9 | GPR151 conf act inactive | GPR119 counter inactive
COc1cc(C=C2C(=O)NC(=O)NC2=O)c(Br)cc1OCc1ccccc1F	none
O=C(COC(=O)c1cc(S(=O)(=O)N2CCOCC2)ccc1F)Nc1cccc(F)c1	GPR151 activ 6.5 | GPR151 conf act inactive | GPR119 counter inactive
O=C(Nc1cccc(-c2nc3ccccc3s2)c1)C12CC3CC(CC(C3)C1)C2	GPR151 activ 5.5 | GPR151 conf act inactive | GPR119 counter inactive
Cc1cc(NC(=O)Cn2cnc([N+](=O)[O-])n2)nn1CC(=O)NCc1ccco1	GPR151 activ 5.5 | GPR151 conf act inactive | GPR119 counter inactive
CC(=O)Nc1c2c(nn1-c1ccc(Cl)cc1)CS(=O)(=O)C2	GPR151 activ 7.8 | GPR151 conf act inactive | GPR119 counter inactive
COc1ccc(C(=O)N2CCN3C(=O)[C@H](Cc4ccc(Cl)cc4)NC(=O)[C@H]3C2)cc1	none
O=C(NCCCN1CCOCC1)/C(=C/c1ccc(-c2cccc(C(F)(F)F)c2)o1)NC(=O)c1ccc(Cl)cc1	GPR151 activ 9.4 | GPR151 conf act inactive | GPR119 counter inactive
c1ccc(-n2cnc3c(NCCN4CCOCC4)nc(Nc4ccncn4)nc32)cc1	none
Cc1ccc2sc(-c3ccc(NC(=O)c4ccc(Br)cc4)cc3)nc2c1	none
CC12CCC3C(CC3(C)C)[C@@]3(C1)OC(=O)CC(C(=O)O)C3CC2 (some centres not stated)	none
COCCCNC(=O)CN(c1cc(Cl)ccc1C)S(C)(=O)=O	none
O=C1Nc2cc(C(=O)N3CCN(c4cccc(C(F)(F)F)c4)CC3)ccc2Sc2ccccc21	GPR151 activ 5.1 | GPR151 conf act inactive | GPR119 counter inactive
CC1Sc2cc(S(=O)(=O)CCC(=O)Nc3cc(F)ccc3F)ccc2NC1=O (configuration not stated)	none
C#CCN(CC#C)c1ccc(C)cc1	none
O=C(Nc1ccccc1C(=O)O)c1ccc2c(c1)C(=O)N(c1ccccc1)C2=O	none
CC(C)[C@H](NC(=O)c1ccc(F)cc1)C(=O)OCC(=O)Nc1ccc(C#N)cc1	GPR151 activ 7.4 | GPR151 conf act inactive | GPR119 counter inactive
CCOC(=O)c1sc2nc(SCC(=O)C(C)(C)C)n(Cc3ccc(F)cc3)c(=O)c2c1C	none
COCCN1Cc2cc3cc(C)ccc3nc2OCC1=O	GPR151 activ 7.2 | GPR151 conf act inactive | GPR119 counter inactive
CCOC(CCn1c(SCC(=O)Nc2ccc(C)c(Cl)c2)nc2ccccc2c1=O)OCC	none
CCOc1ccc(-n2c(C)nc3cc(C(=O)NCc4ccc(C)cc4)ccc32)cc1	GPR151 activ 5.3 | GPR151 conf act inactive | GPR119 counter inactive
C=CCn1c(SC(C)C)nc2c1c(=O)n(C)c(=O)n2C	GPR151 activ 8.6 | GPR151 conf act inactive | GPR119 counter inactive
COc1ccc(C2C(C#N)=C(NC(=O)c3ccccc3OC)Oc3c2ccc2ccccc32)cc1OC (configuration not stated)	none
COc1ccc2cc(S(=O)(=O)NC3CCCCC3)ccc2c1	GPR151 activ 5.2 | GPR151 conf act inactive | GPR119 counter inactive
CC1CCCC(C)N1NC(=S)Nc1ccccc1 (configuration not stated)	GPR151 activ 4.9 | GPR151 conf act inactive | GPR119 counter inactive
COC(c1ccc2c(c1)CN(C(=O)c1nc3ncccn3n1)CCO2)C1CCCCC1 (configuration not stated)	GPR151 activ 9.5 | GPR151 conf act inactive | GPR119 counter inactive
CO/C(=N\S(=O)(=O)c1ccc(Cl)cc1)c1ccccc1	GPR151 activ 5.9 | GPR151 conf act inactive | GPR119 counter inactive
Cc1ccc(N2C(=O)c3ccc(C(=O)N4CCCCC4C)cc3C2=O)cc1 (configuration not stated)	GPR151 activ 5.0 | GPR151 conf act inactive | GPR119 counter inactive
Nc1ccc2oc(-c3cc(Cl)ccc3Cl)nc2c1	none
COC(=O)CN1C(=O)Nc2ccc(Br)cc2C1c1ccccc1Cl (configuration not stated)	GPR151 activ 14.9 | GPR151 conf act inactive | GPR119 counter inactive
CC1=NN(c2ccc(F)cc2)C(=O)/C1=C\c1c(O)n(-c2ccccc2)c(=O)[nH]c1=O	none
COc1ccc(Br)cc1C1=N/C(=C\c2cccc(OC)c2OC)C(=O)O1	GPR151 activ 6.8 | GPR151 conf act inactive | GPR119 counter inactive
O=C(NC1CCS(=O)(=O)C1)/C(=C/c1cn(-c2ccccc2)nc1-c1cccs1)NC(=O)c1ccccc1 (configuration not stated)	GPR151 activ 5.8 | GPR151 conf act inactive | GPR119 counter inactive
Cn1cccc1/C=C1\Cc2ccccc2C1=O	none
Cc1ccc(CNC(=O)CSc2ncnc3nc(N(C)Cc4ccccc4)sc23)cc1	none
CN(Cc1ccc(OCC2CCCN(C(=O)c3cnsn3)C2)cc1)Cc1ccon1 (configuration not stated)	none
O=C(c1ccccc1)c1ccc(C(=O)N2CCCCC2)o1	GPR151 activ 6.7 | GPR151 conf act inactive | GPR119 counter inactive
CCc1nc(SCc2cccnc2)c2c(=O)n(C)c(=O)n(C)c2n1	GPR151 activ 8.2 | GPR151 conf act inactive | GPR119 counter inactive
CCc1ccc(C2C(C#N)=C(N)N(c3ccc(OC)cc3)C3=C2C(=O)CC(C)(C)C3)cc1 (configuration not stated)	none

High-throughput results as filed in PubChem BioAssay.
